Results reported in PubChem BioAssay.
The source made the active and inactive calls. Unless noted, no rule for the calls is given here.

Legend:
[1] = resazurin metabolic signal in HepG2 cells – cell-based, resazurin fluorescence, 24 h, PK04 Diversity Set, profiling panel (AID 1172); settings: HepG2 viability, higher = more signal; also: test concentration not given here
[2] = budding yeast growth changes without added modifier – OD600, strain BY4716, 24 h, basal condition, primary screen (AID 1173); settings: S. cerevisiae BY4716 growth, OD600, 24 h; higher = more signal, called active from +8 up or from −8 down
[3] = viability profiling in MM1S myeloma cells – cell-based, resazurin fluorescence, basal, 24 h, PK04 Diversity Set, profiling panel (AID 1174); settings: higher = more signal, called active from +8 up or from −8 down;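 also: MM1S multiple myeloma cell line; test concentration not given here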
[4] = target: Dihydroorotate dehydrogenase (quinone), mitochondrial (Plasmodium falciparum (isolate 3D7)) (UniProt Q08210); test: inhibition of P. falciparum DHODH – biochemical, C-terminal His tag, absorbance 600 nm, primary screen (AID 1175); settings: PfDHODH enzyme, DCIP absorbance 600 nm; higher = more signal, called active from +8 up or from −8 down;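 also: recombinant parasite enzyme with a five histidine tag at its C terminus; test concentration not given here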
Chain of Dihydroorotate dehydrogenase (quinone), mitochondrial (Plasmodium falciparum (isolate 3D7)) (Q08210 whole entry, looked up): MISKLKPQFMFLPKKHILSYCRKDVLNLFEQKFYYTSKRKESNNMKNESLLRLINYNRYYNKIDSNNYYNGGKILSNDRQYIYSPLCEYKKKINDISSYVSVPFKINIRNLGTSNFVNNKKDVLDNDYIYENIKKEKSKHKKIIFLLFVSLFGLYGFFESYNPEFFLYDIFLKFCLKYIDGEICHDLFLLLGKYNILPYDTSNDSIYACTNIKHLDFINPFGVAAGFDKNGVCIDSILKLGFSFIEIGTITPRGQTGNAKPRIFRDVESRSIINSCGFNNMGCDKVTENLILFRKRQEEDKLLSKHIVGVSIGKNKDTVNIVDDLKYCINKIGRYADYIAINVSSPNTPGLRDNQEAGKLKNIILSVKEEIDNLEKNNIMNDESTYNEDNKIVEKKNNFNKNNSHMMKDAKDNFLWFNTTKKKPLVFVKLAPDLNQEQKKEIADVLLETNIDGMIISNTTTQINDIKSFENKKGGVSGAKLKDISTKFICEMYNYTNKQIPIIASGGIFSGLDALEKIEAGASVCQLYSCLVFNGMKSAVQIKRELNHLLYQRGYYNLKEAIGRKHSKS

[5] = inhibition of PAO1 biofilm formation – strain PAO1, LB-PBS medium, absorbance 600 nm, primary screen (AID 1176); also: test concentration not given here; settings: P. aeruginosa PAO1 growth/biofilm, A600, 12 h; higher = more signal
[6] = growth modulation of vineyard yeast isolate – strain RM11-1a, OD600, basal, 24 h, primary screen (AID 1177);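 also: cultures grown under basal conditions with no added stressor; test concentration not given here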; settings: S. cerevisiae RM11-1a growth, OD600, 24 h; higher = more signal, called active from +8 up or from −8 down
[7] = growth of efflux-deficient E. coli DRC39 – strain DRC39, OD650, 24 h, E. coli filamentation inducers, primary screen (AID 1178);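 also: growth measured as culture turbidity by optical density at 650 nm; test concentration not given here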; settings: E. coli DRC39 acrAB, higher = more signal, called active from +8 up or from −8 down
[8] = growth of efflux-deficient E. coli DRC39 – strain DRC39, OD650, 48 h, E. coli filamentation inducers, primary screen (AID 1179);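 also: screen aims at cell division blockers that make cells filament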; settings: E. coli DRC39 delta-acrAB growth, higher = more signal, called active from +8 up or from −8 down
[9] = viability profiling in RPMI8226 myeloma cells – cell-based, resazurin fluorescence, basal, 24 h, PK04 Diversity Set, profiling panel (AID 1180); settings: higher = more signal;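 also: RPMI8826 multiple myeloma cell line at 5000 cells per well; test concentration not given here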
[10] = target: E3 ubiquitin-protein ligase XIAP (Homo sapiens) (UniProt P98170); test: small molecules binding XIAP protein – biophysical, small-molecule microarray, fluorescence 635 nm, primary screen (AID 1181); settings: higher = more signal;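 also: score merges 667 nm emission and signal to noise over triplicate slides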
Chain of E3 ubiquitin-protein ligase XIAP (Homo sapiens) (P98170 whole entry, looked up): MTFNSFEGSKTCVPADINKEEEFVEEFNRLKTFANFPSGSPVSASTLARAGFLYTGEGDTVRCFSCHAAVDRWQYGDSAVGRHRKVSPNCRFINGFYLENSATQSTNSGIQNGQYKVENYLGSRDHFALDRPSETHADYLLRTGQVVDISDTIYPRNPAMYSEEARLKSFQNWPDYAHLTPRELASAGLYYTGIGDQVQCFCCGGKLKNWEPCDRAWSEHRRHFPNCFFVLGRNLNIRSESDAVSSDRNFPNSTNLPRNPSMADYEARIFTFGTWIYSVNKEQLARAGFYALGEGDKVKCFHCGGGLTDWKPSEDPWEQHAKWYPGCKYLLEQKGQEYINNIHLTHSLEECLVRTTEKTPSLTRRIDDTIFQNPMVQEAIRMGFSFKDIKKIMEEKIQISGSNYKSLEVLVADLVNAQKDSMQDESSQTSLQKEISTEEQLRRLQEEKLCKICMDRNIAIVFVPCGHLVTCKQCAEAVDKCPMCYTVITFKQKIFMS

Row | SMILES | z-score [1] | z-score [2] | z-score [3] | composite z-score [4] | z-score [5] | z-score [6] | z-score [7] | z-score [8] | z-score [9] | composite z-score [10]
1 | COC(=O)[C@@]1(Cc2ccccc2)[C@H]2c3cc(C(=O)N4CCCC4)n(Cc4ccc(O)c(OC)c4)c3C[C@H]2CN1C(=O)c1ccccc1 | -1.82 | 1.93 (inactive) | -0.948 (inactive) | 0.05 (inactive) | 0.675 (inactive) | 1.8 (inactive) | -1.12 (inactive) | -0.697 (inactive) | -2.74 | 0.224
2 | [N-]=[N+]=Nc1ccccc1[C@H]1OC(c2ccc(OCCCO)cc2)=N[C@@]1(Cc1ccccc1)C(=O)N1CCOCC1 | -1.28 | -1.33 (inactive) | -2.81 (inactive) | 0.396 (inactive) | 0.948 (inactive) | 0.711 (inactive) | 0.226 (inactive) | -0.927 (inactive) | -4.56 | -0.0917
3 | COC(=O)C(CC#Cc1ccc2c(c1)[C@]1(C(=O)N2)[C@H](c2ccc(O)cc2)N2[C@H](c3ccccc3)[C@H](c3ccccc3)OC(=O)[C@H]2[C@@H]1C(=O)N1CCN(c2ncccn2)CC1)C(=O)OC | -0.0862 | 0.238 (inactive) | -1.02 (inactive) | 0.0817 (inactive) | 0.847 (inactive) | 0.849 (inactive) | 0.551 (inactive) | 0.769 (inactive) | -3.92 | -0.0668
4 | CC(C)[Si](C#CCCCC#N)(Oc1ccccc1Br)C(C)C | -0.192 | -3.82 (inactive) | 0.456 (inactive) | 0.0781 (inactive) | 0.313 (inactive) | -0.218 (inactive) | -0.9 (inactive) | -0.832 (inactive) | -0.193 | -0.0525
5 | COc1ccc(C#Cc2ccc3c(c2)[C@]2(C(=O)N3)[C@H](c3ccc(O)cc3)N3[C@H](c4ccccc4)[C@H](c4ccccc4)OC(=O)[C@H]3[C@@H]2C(=O)N2CCc3cc(OC)c(OC)cc3C2)cc1 | 0.449 | 1.14 (inactive) | -0.309 (inactive) | -0.103 (inactive) | 1.37 (inactive) | 0.816 (inactive) | -0.101 (inactive) | 0.304 (inactive) | -0.333 | -0.0582
6 | COCCCNC(=O)[C@@H]1c2ccccc2C(=O)N(Cc2ccccc2)[C@H]1c1ccc(CO)cc1 | 0.0319 | -0.141 (inactive) | 0.0771 (inactive) | -0.62 (inactive) | 0.0993 (inactive) | -0.575 (inactive) | 0.38 (inactive) | 0.0879 (inactive) | 0.279 | -0.0663
7 | CN1C(=O)C2C=CC(C(O)c3ccccc3)N(N3CCCCC3)C2C1=O (stereo not given) | -0.894 | 0.429 (inactive) | -0.983 (inactive) | 0.0669 (inactive) | 0.462 (inactive) | -0.023 (inactive) | -1.32 (inactive) | -1.4 (inactive) | -1.56 | 0.263
8 | O=C1C2C=CC(C(O)c3ccc(F)cc3)N(Nc3ccc([N+](=O)[O-])cc3)C2C(=O)N1c1ccccc1 (stereo not given) | 0.349 | 0.579 (inactive) | -0.115 (inactive) | -0.0421 (inactive) | 0.862 (inactive) | -0.228 (inactive) | -1.47 (inactive) | -0.639 (inactive) | -0.152 | 0.135
9 | CCOC(=O)C1=CC[C@@H](c2ccc(C(F)(F)F)cc2)N(S(=O)(=O)c2ccc(C)cc2)[C@H]1c1ccccc1 | -0.333 | 0.062 (inactive) | -2.34 (inactive) | -0.296 (inactive) | -0.0601 (inactive) | -0.258 (inactive) | -0.604 (inactive) | -0.126 (inactive) | -5.04 | -0.278
10 | CC(C)CN1C(=O)[C@@]2(c3ccc([N+](=O)[O-])cc3)CC(=O)N(C3CCCCC3)[C@@H]2c2ccc(CO)cc21 | -0.321 | 0.669 (inactive) | -0.248 (inactive) | -13.6 (active) | 0.292 (inactive) | 0.488 (inactive) | 0.0743 (inactive) | 0.922 (inactive) | -0.323 | 0.119
11 | COc1cc(CO)cc(I)c1O[C@H]1C=C(C(=O)NCCO)C[C@@H](N(C(=O)c2cc3ccccc3oc2=O)C2CCCCCC2)[C@@H]1O | -0.163 | -1.66 (inactive) | 1.11 (inactive) | -0.346 (inactive) | -0.377 (inactive) | -0.0819 (inactive) | 2.12 (inactive) | 0.435 (inactive) | -0.335 | -0.154
12 | C=CC[C@]1(C(=O)NCc2ccccc2)N=C(c2ccc(OCCCO)cc2)O[C@H]1c1ccccc1CN=[N+]=[N-] | 0.238 | -0.0802 (inactive) | -0.871 (inactive) | 0.548 (inactive) | 1.06 (inactive) | 0.149 (inactive) | -0.0443 (inactive) | -1.25 (inactive) | -0.328 | -0.0322
13 | [N-]=[N+]=NCc1ccccc1C[C@@]1(C(=O)NCC(O)CO)N=C(c2ccc(OCCCO)cc2)O[C@@H]1c1ccccc1 (stereo not given in full) | -1.07 | -2.07 (inactive) | -0.243 (inactive) | -0.0675 (inactive) | 0.466 (inactive) | 0.355 (inactive) | 1.39 (inactive) | 0.322 (inactive) | -0.645 | 0.19
14 | COc1ccc(NC(=O)O[C@H]2[C@H](OC(=O)c3cc4ccccc4[nH]3)[C@@H](OC(=O)c3cc4ccccc4[nH]3)[C@@H](OC)O[C@@H]2CO)cc1 | -1.08 | -0.302 (inactive) | -1.68 (inactive) | -0.558 (inactive) | 0.305 (inactive) | -0.575 (inactive) | 1.13 (inactive) | 1.53 (inactive) | -1.69 | 0.103
15 | COCCOC(=O)N1C(=O)[C@@]2(c3cc(C#CC4=CCCCC4)ccc31)[C@H](c1ccc(OCCO)cc1)N1[C@H](c3ccccc3)[C@H](c3ccccc3)OC(=O)[C@H]1[C@@H]2C(=O)N1CCc2cc(OC)c(OC)cc2C1 | -0.248 | 0.683 (inactive) | -0.607 (inactive) | -0.0879 (inactive) | 2.68 (inactive) | 4.26 (inactive) | 0.118 (inactive) | 0.796 (inactive) | 0.474 | -0.0872
16 | CCOc1ccc(N2C(=O)CSC2c2cccc([N+](=O)[O-])c2)cc1 (stereo not given) | 0.296 | 0.269 (inactive) | -0.0959 (inactive) | -0.274 (inactive) | -0.0902 (inactive) | 0.791 (inactive) | 0.754 (inactive) | 0.908 (inactive) | -0.0239 | -0.183
17 | C=CCC(OC(C)=O)[C@@H]1[C@@H](N(Cc2ccc(-c3ccccc3)cc2)C(=O)Cc2ccc(F)cc2)c2cc(OCCCO)ccc2N1C(=O)c1ccc2ccccc2c1 (stereo not given in full) | -0.228 | -0.458 (inactive) | 0.376 (inactive) | 0.683 (inactive) | 0.0885 (inactive) | -0.198 (inactive) | -0.794 (inactive) | -0.397 (inactive) | -0.112 | -0.146
18 | O=C1[C@H]2C=C(I)[C@H](C[C@@H]2OCCCCO)[C@@]12CO2 | 0.187 | -1.19 (inactive) | -0.536 (inactive) | -0.543 (inactive) | 0.13 (inactive) | -0.192 (inactive) | -0.682 (inactive) | -0.405 (inactive) | -0.304 | -0.0448
19 | CCCCC(=C=CC[C@H](O)c1cccc(OCCO)c1)C[C@H](O)c1ccccn1 | 1.7 | -1.1 (inactive) | 1.03 (inactive) | -2.69 (inactive) | -0.235 (inactive) | -1.49 (inactive) | 1.58 (inactive) | 1.58 (inactive) | 1.83 | -0.188
20 | [N-]=[N+]=Nc1ccccc1[C@H]1OC(c2ccc(OCCCO)cc2)=N[C@@]1(CCS(=O)(=O)c1ccccc1)C(=O)NCc1ccccc1 | 0.614 | -0.008 (inactive) | -0.548 (inactive) | 0.44 (inactive) | 0.441 (inactive) | -0.22 (inactive) | -0.0211 (inactive) | -0.77 (inactive) | -0.129 | 0.0623
21 | O=C1NC(=O)C2C1C=CC(C(O)c1ccc(I)cc1)N2Nc1ccc(Cl)cc1Cl (stereo not given) | -1.99 | -15.1 (active) | -0.177 (inactive) | -1.4 (inactive) | 2.06 (inactive) | -4.5 (inactive) | 0.163 (inactive) | -0.186 (inactive) | -0.137 | -0.108
22 | COC(=O)c1c2oc(c1C(=O)OC)C(=O)N[C@@H](C(C)C)Cn1cc(nn1)C1(CCCCC1)NC(=O)N[C@H](CO)CC2 | 1.61 | -1.04 (inactive) | 1.31 (inactive) | 0.0825 (inactive) | 0.985 (inactive) | -0.719 (inactive) | 0.925 (inactive) | 1.11 (inactive) | 1.07 | 0.098
23 | COc1ccc([C@H]2OC[C@@H]3CCC(=O)N32)cc1 | 0.219 | 0.242 (inactive) | 0.526 (inactive) | -0.0915 (inactive) | -0.133 (inactive) | 0.189 (inactive) | 0.905 (inactive) | 0.593 (inactive) | 0.131 | -0.199
24 | CN(C)CCCCNC(=O)[C@@H]1C[C@@H]2C(=O)N[C@@H](CCCCN)C(=O)N2[C@@H]1c1ccc(O)cc1 | 0.637 | 1.43 (inactive) | 0.832 (inactive) | 0.0724 (inactive) | 0.833 (inactive) | 2.32 (inactive) | 0.499 (inactive) | 1.1 (inactive) | 0.918 | -0.131
25 | COCC(=C=CC[C@H](O)c1cccc(OCCO)c1)CCO | 0.72 | 0.161 (inactive) | 0.491 (inactive) | -0.326 (inactive) | 0.154 (inactive) | 0.896 (inactive) | 0.128 (inactive) | 0.398 (inactive) | 0.557 | 0.0153
26 | Cc1c(NC(=O)/C(C#N)=C/c2cccc([N+](=O)[O-])c2)c(=O)n(-c2ccccc2)n1C | 0.131 | -0.701 (inactive) | -1.34 (inactive) | -2.58 (inactive) | 0.972 (inactive) | -2.91 (inactive) | 1.48 (inactive) | 0.837 (inactive) | 0.246 | 0.248
27 | C[C@H]1C2[C@H](Cc3ccccc3)NC(=O)[C@]23C(=O)NCC(=O)N2CCC[C@H]2C(=O)NC/C=C/CCC/C=C/C3[C@@H]2O[C@]12C (stereo not given in full) | -1.11 | -1.17 (inactive) | -0.111 (inactive) | -0.0305 (inactive) | -0.578 (inactive) | -0.0879 (inactive) | 1.2 (inactive) | 0.601 (inactive) | 0.277 | -0.152
